For some assays here: Measured potencies and affinities stand elsewhere. Calls of active or inactive are those of the source. Unless noted, how the calls were made is not given here.
Key:
[1] = antimalarial activity against Dd2 strain (AID 2302;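 active means growth inhibition above 50% at the single 2 µM test dose, taken to imply half-maximal potency below 2 µM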;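 further: 0% = DMSO untreated growth and 100% = chloroquine plus artemisinin killed control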); settings: P. falciparum Dd2 in RBCs, LDH growth readout, 72 h; at 2 µM; hits give high values
[2] = human hepatoma cell viability loss – ATP luminescence, cytotoxicity control for P. falciparum antimalarial project, primary screen (AID 2303;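 active means inhibition above 50%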;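 further: 0% = DMSO wells and 100% = digitonin-killed cells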); settings: HepG2 viability, 24-48 h, at 10 µM, hits give high values
[3] = target: L-lactate dehydrogenase (Plasmodium falciparum (isolate CDC / Honduras)) (UniProt Q27743); test: PfLDH activity inhibition – cell lysate, 3D7 strain, counter-screen for P. falciparum growth inhibition project (AID 2304);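 further: 0% = vehicle and 100% = reference inhibitor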; settings: P. falciparum 3D7 crude extract, LDH APAD/NBT absorbance; at 2 µM; hits give high values
Chain of L-lactate dehydrogenase (Plasmodium falciparum (isolate CDC / Honduras)) (Q27743 whole entry, looked up): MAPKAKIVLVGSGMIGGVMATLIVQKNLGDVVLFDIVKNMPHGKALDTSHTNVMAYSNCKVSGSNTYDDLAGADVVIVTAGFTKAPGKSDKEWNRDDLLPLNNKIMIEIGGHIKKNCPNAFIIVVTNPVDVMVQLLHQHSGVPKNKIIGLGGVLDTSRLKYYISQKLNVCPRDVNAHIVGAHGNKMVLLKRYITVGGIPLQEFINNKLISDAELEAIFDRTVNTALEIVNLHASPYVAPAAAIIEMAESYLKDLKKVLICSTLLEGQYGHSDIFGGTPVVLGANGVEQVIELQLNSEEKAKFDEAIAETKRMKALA

[4] = inhibition of 3D7 malaria parasite growth – strain 3D7 (AID 2306);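 further: 0% = DMSO wells and 100% = chloroquine plus artemisinin control wells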; settings: P. falciparum 3D7 erythrocytic growth, LDH absorbance, 72 h; at 2 µM; hits give high values
[5] = target: Calcium-dependent protein kinase 1 (Plasmodium falciparum (isolate 3D7)) (UniProt P62344); test: PfCDPK1 kinase inhibitors, biochemical, TCAMS library (AID 1159585; cut-off not given, nearly all actives have IC50 up to about 0.98 µM;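 further: inhibitors leave more ATP so luminescence rises with inhibition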); settings: recombinant PfCDPK1, Kinase-Glo ATP depletion luminescence
Chain of Calcium-dependent protein kinase 1 (Plasmodium falciparum (isolate 3D7)) (P62344 whole entry, looked up): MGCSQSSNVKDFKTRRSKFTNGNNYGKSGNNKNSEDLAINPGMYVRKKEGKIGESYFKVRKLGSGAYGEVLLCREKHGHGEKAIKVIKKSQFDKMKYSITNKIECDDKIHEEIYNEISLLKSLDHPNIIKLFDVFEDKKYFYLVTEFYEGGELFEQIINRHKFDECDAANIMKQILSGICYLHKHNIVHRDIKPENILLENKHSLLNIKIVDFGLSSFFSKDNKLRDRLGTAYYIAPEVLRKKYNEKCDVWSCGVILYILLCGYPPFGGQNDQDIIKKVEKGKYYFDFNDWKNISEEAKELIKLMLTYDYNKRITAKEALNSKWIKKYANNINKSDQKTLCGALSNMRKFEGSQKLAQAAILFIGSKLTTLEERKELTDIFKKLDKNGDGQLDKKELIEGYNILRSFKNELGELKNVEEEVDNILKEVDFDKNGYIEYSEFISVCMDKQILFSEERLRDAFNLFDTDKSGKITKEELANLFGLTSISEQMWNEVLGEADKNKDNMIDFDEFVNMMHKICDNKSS

[6] = target: Plasmodium falciparum protein kinase 6 (PK6, PF3D7_1337100) (UniProt Q8IDW1); test: PfPK6 kinase inhibitors, biochemical, TCAMS library (AID 1159586); settings: recombinant PfPK6, Kinase-Glo ATP depletion luminescence
Chain of Plasmodium falciparum protein kinase 6 (PK6, PF3D7_1337100) (Q8IDW1 1-305): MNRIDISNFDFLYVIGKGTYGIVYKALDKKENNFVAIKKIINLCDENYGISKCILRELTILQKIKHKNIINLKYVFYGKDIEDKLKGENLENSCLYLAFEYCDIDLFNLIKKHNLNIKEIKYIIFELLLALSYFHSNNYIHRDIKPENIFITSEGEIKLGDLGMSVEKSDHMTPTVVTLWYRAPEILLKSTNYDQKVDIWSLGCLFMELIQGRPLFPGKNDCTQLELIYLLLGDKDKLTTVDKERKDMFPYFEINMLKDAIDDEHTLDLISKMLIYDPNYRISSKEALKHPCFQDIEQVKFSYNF

[7] = target: Protein kinase 7 (PK7), Plasmodium falciparum 3D7 (PF3D7_0213400) (UniProt Q7YTF7); test: inhibition of Plasmodium PK7 catalytic activity – biochemical, TCAMS antimalarial set, Kinase-Glo luminescence (AID 1159587); settings: recombinant PfPK7, Kinase-Glo ATP depletion luminescence
Chain of Protein kinase 7 (PK7), Plasmodium falciparum 3D7 (PF3D7_0213400) (Q7YTF7 1-343): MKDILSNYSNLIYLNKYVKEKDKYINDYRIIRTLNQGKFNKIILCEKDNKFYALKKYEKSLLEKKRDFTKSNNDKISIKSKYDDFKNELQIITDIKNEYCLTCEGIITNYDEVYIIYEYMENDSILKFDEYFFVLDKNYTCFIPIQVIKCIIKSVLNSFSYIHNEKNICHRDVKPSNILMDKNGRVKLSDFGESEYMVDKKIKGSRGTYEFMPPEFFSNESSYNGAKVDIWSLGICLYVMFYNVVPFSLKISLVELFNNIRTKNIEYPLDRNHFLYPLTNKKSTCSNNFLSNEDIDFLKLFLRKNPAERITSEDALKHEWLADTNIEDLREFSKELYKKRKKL

[8] = target: Calcium-dependent protein kinase 4 (Plasmodium falciparum (isolate 3D7)) (UniProt Q8IBS5); test: PfCDPK4 kinase inhibitors, biochemical, TCAMS library (AID 1159588; cut-off not given, nearly all actives have IC50 up to about 0.91 µM); settings: recombinant PfCDPK4, Kinase-Glo ATP depletion luminescence
Chain of Calcium-dependent protein kinase 4 (Plasmodium falciparum (isolate 3D7)) (Q8IBS5 whole entry, looked up): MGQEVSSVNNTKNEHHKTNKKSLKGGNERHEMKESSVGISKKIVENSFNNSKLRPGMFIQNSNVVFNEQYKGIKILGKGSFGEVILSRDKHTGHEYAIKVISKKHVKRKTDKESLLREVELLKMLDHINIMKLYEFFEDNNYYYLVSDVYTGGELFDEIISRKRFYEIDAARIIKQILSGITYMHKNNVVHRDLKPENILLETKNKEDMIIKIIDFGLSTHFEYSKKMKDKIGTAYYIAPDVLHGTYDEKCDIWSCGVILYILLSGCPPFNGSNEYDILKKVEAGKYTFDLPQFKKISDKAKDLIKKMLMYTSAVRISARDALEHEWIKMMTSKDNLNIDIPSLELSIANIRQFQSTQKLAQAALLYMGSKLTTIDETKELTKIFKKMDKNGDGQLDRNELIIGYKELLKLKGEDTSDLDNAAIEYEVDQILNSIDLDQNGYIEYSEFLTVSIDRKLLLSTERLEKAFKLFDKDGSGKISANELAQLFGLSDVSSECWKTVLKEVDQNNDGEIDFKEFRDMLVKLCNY

COc1ccccc1CNC(=O)c1cc(OC)c(OC)cc1NC(=O)c1cccs1
active: growth inhibition [1] 71% | growth inhibition [4] 88%
inactive: inhibition [2] 12% | inhibition [3] 3% | outcome [5] | outcome [6] | outcome [7] | outcome [8]

OCCN1CCN(Cc2ccc(-c3cccc(-c4nc5ccc(C(F)(F)F)cc5[nH]4)c3)cc2)CC1
inactive: inhibition [2] 29% | inhibition [3] 0% | outcome [5] | outcome [6] | outcome [7] | outcome [8]
active: growth inhibition [1] 83% | growth inhibition [4] 99%

Cc1ccc(C)c(NC(=O)Nc2ccc(C)c(-c3ccc(C(=O)Nc4ccncc4)cc3)c2)c1
inactive: inhibition [2] 46% | inhibition [3] -3% | outcome [5] | outcome [6] | outcome [7] | outcome [8]
active: growth inhibition [1] 59% | growth inhibition [4] 98%

CCN(CC)CCN(Cc1ccc(-c2ccc(C(F)(F)F)cc2)cc1)C(=O)Cn1c(CCc2ccc(F)c(F)c2)cc(=O)c2ccccc21
inactive: growth inhibition [1] 26% | inhibition [2] 23% | inhibition [3] -1% | outcome [5] | outcome [6] | outcome [7] | outcome [8]
active: growth inhibition [4] 95%

O=C1OC(c2cc3ccccc3n2S(=O)(=O)c2ccccc2)(c2cc3ccccc3n2S(=O)(=O)c2ccccc2)c2ccccc21
active: growth inhibition [1] 78% | growth inhibition [4] 95%
inactive: inhibition [2] 1% | inhibition [3] -1% | outcome [5] | outcome [6] | outcome [7] | outcome [8]

c1cc(C2=N[C@H]3CCCC[C@@H]3N2)ccc1OCCCCCOc1ccc(C2=N[C@@H]3CCCC[C@H]3N2)cc1
active: inhibition [2] 80% | growth inhibition [4] 101%
inactive: growth inhibition [1] 23% | inhibition [3] -5% | outcome [5] | outcome [6] | outcome [7] | outcome [8]

Cc1nc(N)nc(N)c1-c1ccc(Br)cc1
active: growth inhibition [4] 98%
inactive: growth inhibition [1] 1% | inhibition [2] 46% | inhibition [3] 3% | outcome [5] | outcome [6] | outcome [7] | outcome [8]

COc1ccc2nccc([C@@H](O)CN3CCC(NC(=O)c4nc(Cl)c(Cl)c(N)c4Cl)CC3)c2c1
inactive: growth inhibition [1] 17% | inhibition [2] 16% | inhibition [3] 2% | outcome [5] | outcome [6] | outcome [7] | outcome [8]
active: growth inhibition [4] 87%

Cc1cc(N2CCN(CC3CCN(C)CC3)CC2)nc(Nc2ccc(Cl)cc2)n1
inactive: inhibition [2] 20% | inhibition [3] -6% | outcome [5] | outcome [6] | outcome [7] | outcome [8]
active: growth inhibition [1] 89% | growth inhibition [4] 99%

Cc1cc(N[C@@H](Cc2ccccc2)C(=O)NCCOc2ccccc2)nc(NCCc2cccs2)n1
active: growth inhibition [4] 95%
inactive: growth inhibition [1] 32% | inhibition [2] 8% | inhibition [3] 0% | outcome [5] | outcome [6] | outcome [7] | outcome [8]

COc1ccc(CN(C)CCOc2ccc(NC(=O)c3cccc4c(=O)c5cc(SC)ccc5[nH]c34)cc2)cc1OC
active: growth inhibition [1] 98% | inhibition [2] 67% | growth inhibition [4] 96%
inactive: inhibition [3] 1% | outcome [5] | outcome [6] | outcome [7] | outcome [8]

CCCCN(CCCC)CCOc1cc2c(cc1OC)CCN2C(=O)/C=C/c1ccccc1Cl
active: growth inhibition [4] 87%
inactive: growth inhibition [1] 31% | inhibition [2] 13% | inhibition [3] 0% | outcome [5] | outcome [6] | outcome [7] | outcome [8]

Cc1cc(C(F)(F)F)cc(-n2ncc(-c3ccc(C(=O)NCc4ccccc4N)cc3)c2N)n1
active: growth inhibition [1] 89% | growth inhibition [4] 99%
inactive: inhibition [2] 10% | inhibition [3] 3% | outcome [5] | outcome [6] | outcome [7] | outcome [8]

COc1cc(Cc2cnc(N)nc2N)cc(OCCCCCC(N)=O)c1OC
inactive: growth inhibition [1] -3% | inhibition [2] -33% | inhibition [3] 0% | outcome [5] | outcome [6] | outcome [7] | outcome [8]
active: growth inhibition [4] 90%

O=C(/C=C/c1ccc(Cl)c(Cl)c1)NCCCCCN1CCC(NC(=O)c2ccc(F)cc2)CC1
inactive: growth inhibition [1] 13% | inhibition [2] 14% | inhibition [3] -1% | outcome [5] | outcome [6] | outcome [7] | outcome [8]
active: growth inhibition [4] 102%

COc1ccc2nccc([C@@H](O)CN3CCC(NCc4cc5cc(Cl)ccc5[nH]4)CC3)c2c1
inactive: inhibition [2] 27% | inhibition [3] 5% | outcome [5] | outcome [6] | outcome [7] | outcome [8]
active: growth inhibition [1] 64% | growth inhibition [4] 99%

O=C(NCCN1CCOCC1)c1ccc(-c2ccc(CNCCCc3ccccc3)cc2)nc1
inactive: growth inhibition [1] 10% | inhibition [2] -11% | inhibition [3] -1% | outcome [5] | outcome [6] | outcome [7] | outcome [8]
active: growth inhibition [4] 97%

CCCCCCN(C(=O)OCc1ccccc1)[C@@H]1CCN(C(=O)OC(C)(C)C)C[C@H]1C(=O)OCC
active: growth inhibition [1] 96% | growth inhibition [4] 96%
inactive: inhibition [2] 9% | inhibition [3] -6% | outcome [5] | outcome [6] | outcome [7] | outcome [8]

COc1cccc(NC(=O)NC2CCN(CCCCCNC(=O)/C=C/c3ccc(Cl)c(Cl)c3)CC2)c1
active: growth inhibition [4] 102%
inactive: growth inhibition [1] 8% | inhibition [2] 14% | inhibition [3] -1% | outcome [5] | outcome [6] | outcome [7] | outcome [8]

O=C(NC(c1ccc(Cl)cc1)c1ccc2cccnc2c1O)c1ccccc1 (stereo not given)
active: growth inhibition [1] 80% | growth inhibition [4] 87%
inactive: inhibition [2] 44% | inhibition [3] -2% | outcome [5] | outcome [6] | outcome [7] | outcome [8]

CSc1ccc2nccc(Nc3ccc(Oc4ccccc4)cc3)c2c1
inactive: inhibition [2] 30% | inhibition [3] -7% | outcome [5] | outcome [6] | outcome [7] | outcome [8]
active: growth inhibition [1] 68% | growth inhibition [4] 94%

CC(C)(C)c1ccc(C(=O)Nc2cccc(Nc3c(C(=O)NCc4cccc(C(F)(F)F)c4)cnc4c(O)cccc34)c2)cc1
active: growth inhibition [1] 79% | growth inhibition [4] 83%
inactive: inhibition [2] 40% | inhibition [3] 1% | outcome [5] | outcome [6] | outcome [7] | outcome [8]

Cc1ccc2nc(-c3cc(-c4ccc(CO)cc4)cnc3N)[nH]c2c1
inactive: growth inhibition [1] 6% | inhibition [3] 9% | outcome [5] | outcome [6] | outcome [7] | outcome [8]
active: inhibition [2] 52% | growth inhibition [4] 95%

N#Cc1ccc(CNCCCCCCCNCc2ccc(-c3ccccc3)cc2)cc1
active: growth inhibition [4] 87%
inactive: growth inhibition [1] 10% | inhibition [2] 19% | inhibition [3] 3% | outcome [5] | outcome [6] | outcome [7] | outcome [8]

CC(C)(C)N1CCC(N(Cc2ccc(-c3ccc(C(F)(F)F)cc3)cc2)C(=O)Cn2c(CCc3cccc(F)c3F)cc(=O)c3cccnc32)CC1
inactive: inhibition [3] -1% | outcome [5] | outcome [6] | outcome [7] | outcome [8]
active: growth inhibition [1] 63% | inhibition [2] 100% | growth inhibition [4] 102%

CCOc1ccc2c(NN=Cc3cc(OC)c(OC)cc3OC)cc(C)nc2c1
active: growth inhibition [1] 97% | growth inhibition [4] 101%
inactive: inhibition [2] 24% | inhibition [3] 4% | outcome [5] | outcome [6] | outcome [7] | outcome [8]

CO/C(=C\C=C\c1cc2cc(Cl)ccc2[nH]1)C(=O)NCCCN1CCN(c2cc(Cl)ccc2OC)CC1
inactive: growth inhibition [1] 21% | inhibition [2] 41% | inhibition [3] -2% | outcome [5] | outcome [6] | outcome [7] | outcome [8]
active: growth inhibition [4] 97%

c1ccc2sc(Sc3ncnc4sccc34)nc2c1
inactive: inhibition [2] 7% | inhibition [3] 2% | outcome [5] | outcome [6] | outcome [7] | outcome [8]
active: growth inhibition [1] 100% | growth inhibition [4] 100%

COc1cc2c(c(OC)c1[N+](=O)[O-])C=CC1(O2)N(C)c2ccc([N+](=O)[O-])cc2C1(C)C (stereo not given)
active: growth inhibition [1] 89% | growth inhibition [4] 92%
inactive: inhibition [2] -13% | inhibition [3] -5% | outcome [5] | outcome [6] | outcome [7] | outcome [8]

CN1CCCN(Cc2cccc(-c3ccc(NS(=O)(=O)c4cccc5cccnc45)cc3)c2)CC1
active: growth inhibition [1] 87% | growth inhibition [4] 100%
inactive: inhibition [2] 44% | inhibition [3] 2% | outcome [5] | outcome [6] | outcome [7] | outcome [8]

COc1ccc(Nc2nccc(NCC(O)c3cccc(C(F)(F)F)c3)n2)cc1 (stereo not given)
active: growth inhibition [4] 98%
inactive: growth inhibition [1] 33% | inhibition [2] 22% | inhibition [3] -2% | outcome [5] | outcome [6] | outcome [7] | outcome [8]

O=c1nc(C=Cc2ccc(Br)cc2)oc2ccccc12
active: growth inhibition [1] 66% | growth inhibition [4] 97%
inactive: inhibition [2] -8% | inhibition [3] -1% | outcome [5] | outcome [6] | outcome [7] | outcome [8]

N=c1c(C(=O)NCc2ccccc2)cc2c(=O)n3ccccc3nc2n1CCc1ccccc1
inactive: growth inhibition [1] 25% | inhibition [2] 5% | inhibition [3] -6% | outcome [5] | outcome [6] | outcome [7] | outcome [8]
active: growth inhibition [4] 99%

Cc1ccc(Cc2cnc(NCCSCc3ccc(CN(C)C)s3)[nH]c2=O)cn1
inactive: growth inhibition [1] -5% | inhibition [2] 3% | inhibition [3] 0% | outcome [5] | outcome [6] | outcome [7] | outcome [8]
active: growth inhibition [4] 95%

Cc1cc(NN=Cc2ccccc2F)c2cccc(C)c2n1
inactive: growth inhibition [1] 14% | inhibition [2] 7% | inhibition [3] -2% | outcome [5] | outcome [6] | outcome [7] | outcome [8]
active: growth inhibition [4] 102%

Cc1ccc(C(=O)Nc2ccc(C)c(OC3CCN(CCC(C)C)C3)c2)cc1 (stereo not given)
active: growth inhibition [1] 53% | growth inhibition [4] 99%
inactive: inhibition [2] 6% | inhibition [3] -13% | outcome [5] | outcome [6] | outcome [7] | outcome [8]

Cc1c(Cn2ncc(N3CCC(N)CC3)c(Cl)c2=O)cccc1NC(=O)Nc1ccc(-c2ccccc2)cc1
inactive: growth inhibition [1] 43% | inhibition [2] 19% | inhibition [3] -1% | outcome [5] | outcome [6] | outcome [7] | outcome [8]
active: growth inhibition [4] 97%

Cc1cc2ncn(-c3ccnc(N4CCN(CCCN5CCCC5)CC4)n3)c2cc1C
active: growth inhibition [4] 100%
inactive: growth inhibition [1] 49% | inhibition [2] 24% | inhibition [3] -4% | outcome [5] | outcome [6] | outcome [7] | outcome [8]

Cc1cc(Oc2ccc(-n3ccnc3)cc2)nc(N2CCN(CCCN3CCCC3)CC2)n1
active: growth inhibition [4] 90%
inactive: growth inhibition [1] 7% | inhibition [2] 5% | inhibition [3] 0% | outcome [5] | outcome [6] | outcome [7] | outcome [8]

COc1cc(Cc2cnc(N)nc2N)cc(OCc2cccc(C(=O)O)c2)c1OC
active: growth inhibition [4] 92%
inactive: growth inhibition [1] -3% | inhibition [2] 8% | inhibition [3] 4% | outcome [5] | outcome [6] | outcome [7] | outcome [8]

From PubChem BioAssay
